In PubChem BioAssay AID1159580 (chemical genetic matrix, 2015):
In all, about 5,500 compounds went through this assay and about 2,000 (36%) were called active. Roughly 18% stayed inconclusive and do not appear here. Cut-off read from the data, not from the text of the source: active = normalized growth mostly below about 0.91 (no sharp cut-off); inconclusive = no clear call, values can overlap the other calls; inactive = mostly above about 0.92. Some of the results follow.

Test: chemical genetic growth profiling, strain panel (AID 1159580);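 note: tested at 20 µM; growth read once vehicle control cultures reached saturation at 30 °C; 1 = growth at the plate median or of vehicle wells; lower values mean less growth of the strain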
Details: growth OD
[1] = S. cerevisiae deletion strains, locus YAL013W, strain DEP1, stronger effect = lower value
[2] = S. cerevisiae deletion strains, locus YBR021W, strain FUR4, stronger effect = lower value
[3] = S. cerevisiae deletion strains, locus YBR229C, strain ROT2, stronger effect = lower value
[4] = S. cerevisiae deletion strains, locus YCL029C, strain bik1, stronger effect = lower value
[5] = S. cerevisiae deletion strains, locus YDL035C, strain GPR1, stronger effect = lower value
[6] = S. cerevisiae deletion strains, locus YDL074C, strain BRE1, stronger effect = lower value
[7] = S. cerevisiae deletion strains, locus YDL101C, strain DUN1, stronger effect = lower value
[8] = S. cerevisiae deletion strains, locus YDL185W, strain tfp1, stronger effect = lower value
[9] = S. cerevisiae deletion strains, locus YDL192W, strain arf1, stronger effect = lower value
[10] = S. cerevisiae deletion strains, locus YDR101C, strain arx1, stronger effect = lower value
[11] = S. cerevisiae deletion strains, locus YDR162C, strain NBP2, stronger effect = lower value
[12] = S. cerevisiae deletion strains, locus YDR318W, strain mcm21, stronger effect = lower value
[13] = S. cerevisiae deletion strains, locus YDR388W, stronger effect = lower value
[14] = S. cerevisiae deletion strains, locus YDR502C, strain sam2, stronger effect = lower value
[15] = S. cerevisiae deletion strains, locus YEL061C, strain CIN8, stronger effect = lower value
[16] = S. cerevisiae deletion strains, locus YER110C, stronger effect = lower value
[17] = S. cerevisiae deletion strains, locus YER155C, strain BEM2, stronger effect = lower value
[18] = S. cerevisiae deletion strains, locus YER167W, strain BCK2, stronger effect = lower value
[19] = S. cerevisiae deletion strains, locus YGL078C, strain dbp3, stronger effect = lower value
[20] = S. cerevisiae deletion strains, locus YGL086W, strain mad1, stronger effect = lower value
[21] = S. cerevisiae deletion strains, locus YGL248W, strain PDE1, stronger effect = lower value
[22] = S. cerevisiae deletion strains, locus YGR135W, strain pre9, stronger effect = lower value
[23] = S. cerevisiae deletion strains, locus YGR252W, strain gcn5, stronger effect = lower value
[24] = S. cerevisiae deletion strains, locus YHR030C, strain SLT2, stronger effect = lower value
[25] = S. cerevisiae deletion strains, locus YHR079C, strain IRE1 (second series), stronger effect = lower value
[26] = S. cerevisiae deletion strains, locus YHR094C, strain hxt1, stronger effect = lower value
[27] = S. cerevisiae deletion strains, locus YHR129C, strain ARP1, stronger effect = lower value
[28] = S. cerevisiae deletion strains, locus YHR200W, strain rpn10, stronger effect = lower value
[29] = S. cerevisiae deletion strains, locus YIL066C, strain RNR3, stronger effect = lower value
[30] = S. cerevisiae deletion strains, locus YIL073C, strain SPO22, stronger effect = lower value
[31] = S. cerevisiae deletion strains, locus YIL125W, strain kgd1, stronger effect = lower value
[32] = S. cerevisiae deletion strains, locus YIR030C, strain dcg1, stronger effect = lower value
[33] = S. cerevisiae deletion strains, locus YJL095W, strain BCK1, stronger effect = lower value
[34] = S. cerevisiae deletion strains, locus YJL134W, strain LCB3, stronger effect = lower value
[35] = S. cerevisiae deletion strains, locus YJL168C, strain set2, stronger effect = lower value
[36] = S. cerevisiae deletion strains, locus YJL187C, strain SWE1 (second series), stronger effect = lower value
[37] = S. cerevisiae deletion strains, locus YJR043C, strain POL32, stronger effect = lower value
[38] = S. cerevisiae deletion strains, locus YKL009W, strain mrt4, stronger effect = lower value
[39] = S. cerevisiae deletion strains, locus YKL068W, stronger effect = lower value
[40] = S. cerevisiae deletion strains, locus YKL085W, strain MDH1 (second series), stronger effect = lower value
[41] = S. cerevisiae deletion strains, locus YKL085W, strain MDH1, stronger effect = lower value
[42] = S. cerevisiae deletion strains, locus YKL190W, strain CNB1, stronger effect = lower value
[43] = S. cerevisiae deletion strains, locus YKR001C, strain vps1, stronger effect = lower value
[44] = S. cerevisiae deletion strains, locus YLR039C, strain RIC1, stronger effect = lower value
[45] = S. cerevisiae deletion strains, locus YLR058C, strain SHM2, stronger effect = lower value
[46] = S. cerevisiae deletion strains, locus YLR102C, strain apc9, stronger effect = lower value
[47] = S. cerevisiae deletion strains, locus YLR262C, strain YPT6, stronger effect = lower value
[48] = S. cerevisiae deletion strains, locus YLR268W, strain sec22, stronger effect = lower value
[49] = S. cerevisiae deletion strains, locus YLR330W, strain CHS5, stronger effect = lower value
[50] = S. cerevisiae deletion strains, locus YLR342W, strain FKS1 (second series), stronger effect = lower value
[51] = S. cerevisiae deletion strains, locus YLR371W, strain rom2, stronger effect = lower value
[52] = S. cerevisiae deletion strains, locus YLR418C, strain cdc73, stronger effect = lower value
[53] = S. cerevisiae deletion strains, locus YML016C, strain PPZ1, stronger effect = lower value
[54] = S. cerevisiae deletion strains, locus YML032C, strain rad52, stronger effect = lower value
[55] = S. cerevisiae deletion strains, locus YML124C, strain tub3, stronger effect = lower value
[56] = S. cerevisiae deletion strains, locus YMR078C, strain ctf18, stronger effect = lower value
[57] = S. cerevisiae deletion strains, locus YMR223W, strain ubp8, stronger effect = lower value
[58] = S. cerevisiae deletion strains, locus YMR307W, strain GAS1, stronger effect = lower value
[59] = S. cerevisiae deletion strains, locus YNL067W, strain RPL9B, stronger effect = lower value
[60] = S. cerevisiae deletion strains, locus YNL233W, strain BNI4, stronger effect = lower value
[61] = S. cerevisiae deletion strains, locus YNL250W, strain rad50, stronger effect = lower value
[62] = S. cerevisiae deletion strains, locus YNL271C, strain bni1, stronger effect = lower value
[63] = S. cerevisiae deletion strains, locus YNL298W, strain CLA4, stronger effect = lower value
[64] = S. cerevisiae deletion strains, locus YNL307C, strain MCK1, stronger effect = lower value
[65] = S. cerevisiae deletion strains, locus YNL322C, strain KRE1, stronger effect = lower value
[66] = S. cerevisiae deletion strains, locus YNR052C, strain pop2, stronger effect = lower value
[67] = S. cerevisiae deletion strains, locus YOL012C, strain htz1
[68] = S. cerevisiae deletion strains, locus YOL147C, strain pex11, stronger effect = lower value
[69] = S. cerevisiae deletion strains, locus YOR061W, strain CKA2, stronger effect = lower value
[70] = S. cerevisiae deletion strains, locus YOR069W, strain VPS5, stronger effect = lower value
[71] = S. cerevisiae deletion strains, locus YOR136W, strain idh2, stronger effect = lower value
[72] = S. cerevisiae deletion strains, locus YOR144C, strain elg1, stronger effect = lower value
[73] = S. cerevisiae deletion strains, locus YOR184W, strain ser1, stronger effect = lower value
[74] = S. cerevisiae deletion strains, locus YOR316C, strain cot1, stronger effect = lower value
[75] = S. cerevisiae deletion strains, locus YPL055C, strain LGE1, stronger effect = lower value
[76] = S. cerevisiae deletion strains, locus YPR119W, strain clb2, stronger effect = lower value
[77] = S. cerevisiae deletion strains, locus YPR141C, strain kar3, stronger effect = lower value
[78] = S. cerevisiae deletion strains, locus YPR163C, strain tif3, stronger effect = lower value
[79] = S. cerevisiae deletion strains, locus YPR167C, strain met16, stronger effect = lower value
[80] = S. cerevisiae deletion strains, strain wtn01, stronger effect = lower value

Measured: normalized growth

CC(C)CCCC(C)[C@H]1CCC2C3CC[C@@H]4C[C@H](O)CC[C@]4(C)C3CC[C@@]21C (stereo partly specified)
inactive: [1] 1.04 | [2] 0.992 | [3] 1 | [4] 1.02 | [5] 1.02 | [6] 1.01 | [7] 1.01 | [8] 1.02 | [9] 1 | [10] 0.991 | [11] 1.03 | [12] 1.01 | [13] 1 | [14] 0.999 | [15] 1 | [16] 1.01 | [17] 1 | [18] 1.02 | [19] 1 | [20] 1 | [21] 1.01 | [22] 1.01 | [23] 0.985 | [24] 1.01 | [25] 0.997 | [26] 1.01 | [27] 1 | [28] 1 | [29] 1.03 | [30] 1.03 | [31] 0.999 | [32] 1 | [33] 1.01 | [34] 1.01 | [35] 0.994 | [36] 1.01 | [37] 1.01 | S. cerevisiae deletion strains, locus YJR075W, strain HOC1, stronger effect = lower value 1 | [38] 1.02 | [39] 1 | [40] 1.01 | [41] 1.01 | [42] 1.01 | [43] 0.998 | [44] 1.06 | [45] 1 | [46] 1 | [47] 1.06 | [48] 0.999 | [49] 1.01 | [50] 1.01 | [51] 1.02 | [52] 0.978 | [53] 1.01 | [54] 1 | [55] 1 | [56] 1 | [57] 1.01 | [58] 1.07 | [59] 1.01 | S. cerevisiae deletion strains, locus YNL153C, strain GIM3, stronger effect = lower value 1.01 | [60] 1.01 | [61] 1 | [62] 1.01 | [63] 1 | [64] 1.01 | [65] 1.01 | [66] 0.999 | S. cerevisiae deletion strains, locus YOL006C, strain TOP1, stronger effect = lower value 1.04 | [67] 0.869 | [68] 0.991 | [69] 1.01 | [70] 1.01 | [71] 0.994 | [72] 0.987 | [73] 0.989 | [74] 1 | [75] 1.01 | [76] 1 | [77] 1.02 | [78] 1.01 | [79] 1 | [80] 1

CC(C)CCCC(C)C1CCC2C3CC[C@H]4C[C@H](O)CC[C@]4(C)C3CC[C@]12C (stereo partly specified)
inactive: [24] 0.98 | S. cerevisiae deletion strains, locus YHR079C, strain IRE1, stronger effect = lower value 0.985 | [33] 0.992 | S. cerevisiae deletion strains, locus YJR066W, strain TOR1, stronger effect = lower value 0.919 | S. cerevisiae deletion strains, locus YLR113W, strain HOG1, stronger effect = lower value 0.985 | S. cerevisiae deletion strains, locus YNL183C, strain NPR1, stronger effect = lower value 0.916 | S. cerevisiae deletion strains, locus YOR231W, strain MKK1, stronger effect = lower value 0.991 | S. cerevisiae deletion strains, locus YPL256C, strain CLN2, stronger effect = lower value 0.981

CC(C)CCCC(C)C1CCC2C3CC[C@H]4C[C@@H](O)CC[C@]4(C)C3CC[C@]12C (stereo partly specified)
inactive: [1] 1 | [2] 1 | [3] 1.01 | [4] 1.03 | [5] 1 | [6] 1.02 | [7] 1.01 | [8] 1.01 | [9] 1.01 | [10] 1.04 | [11] 0.987 | [12] 0.984 | [13] 0.997 | [14] 1.03 | [15] 0.995 | [16] 1 | [17] 0.997 | [18] 0.997 | [19] 1.02 | [20] 1.03 | [21] 1 | [22] 0.99 | S. cerevisiae deletion strains, locus YGR229C, strain SMI1, stronger effect = lower value 1 | [23] 0.96 | [24] 0.996 | [25] 0.995 | [26] 0.995 | [27] 1.01 | [28] 1.01 | [29] 1 | [30] 1.02 | [31] 1.01 | [32] 1 | [33] 0.997 | [34] 1.01 | [35] 1 | [36] 1.01 | [37] 0.988 | [38] 0.997 | [39] 0.999 | [40] 0.994 | [41] 0.994 | [42] 0.994 | [43] 1.01 | [44] 1.05 | [45] 0.987 | [46] 1.01 | [47] 1.08 | [48] 1.04 | [49] 0.989 | [50] 1.01 | [51] 1 | [52] 1.01 | [53] 1.01 | [54] 0.975 | [55] 0.996 | [56] 1 | [57] 0.989 | S. cerevisiae deletion strains, locus YMR263W, strain SAP30, stronger effect = lower value 0.999 | [58] 1.06 | [59] 1.01 | S. cerevisiae deletion strains, locus YNL128W, strain TEP1, stronger effect = lower value 0.972 | [60] 1.01 | [61] 0.997 | [62] 1.01 | [63] 1 | [64] 1.01 | [65] 0.998 | [66] 0.996 | [67] 1.64 | [68] 1 | [69] 0.997 | [70] 1 | [71] 1.01 | [72] 1 | [73] 1.03 | [74] 1 | [75] 0.992 | S. cerevisiae deletion strains, locus YPL241C, strain CIN2, stronger effect = lower value 0.99 | [76] 0.998 | [77] 1 | [78] 1 | [79] 0.994 | [80] 1.04 | S. cerevisiae strains, strain wild type, stronger effect = lower value 0.976
